Test results as given in the supplement of paper PMC10849652.
Targets with a hit are over-represented here; the source holds about 8,800 in all. About 0.5% of all pairs of compound and target were hits.

The targets below were run with NCC(=O)Nc1ccc(-n2nc(C(F)(F)F)cc2-c2ccc3c(ccc4ccccc43)c2)cc1 (assay: log2 fold change, soluble protein after heating vs DMSO (PISA); higher = thermal stabilisation; K562 lysate, 10 uM; active = over 0.2 and 3.5 SD of the protein, either way, in both replicates (recomputed)).
Summary of the method: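 Thermal stability, expressed as log-two fold change relative to solvent controls, is given from duplicates. Crude K562 extract in PBS pH 7.4 with 1 mM MgCl2, at 1 mg/mL protein, was treated with 10 μM compound for 30 min and heated in aliquots for 3 min across 48°C-58°C. After pooling, adjustment to 0.5% NP-40 at 4°C and centrifugation at 21,000xg for 90 min, supernatant protein was measured by TMTpro 16plex LC-MS/MS with channel sums equalised.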

Sequence of UniProt P53396 (P53396 whole entry, looked up): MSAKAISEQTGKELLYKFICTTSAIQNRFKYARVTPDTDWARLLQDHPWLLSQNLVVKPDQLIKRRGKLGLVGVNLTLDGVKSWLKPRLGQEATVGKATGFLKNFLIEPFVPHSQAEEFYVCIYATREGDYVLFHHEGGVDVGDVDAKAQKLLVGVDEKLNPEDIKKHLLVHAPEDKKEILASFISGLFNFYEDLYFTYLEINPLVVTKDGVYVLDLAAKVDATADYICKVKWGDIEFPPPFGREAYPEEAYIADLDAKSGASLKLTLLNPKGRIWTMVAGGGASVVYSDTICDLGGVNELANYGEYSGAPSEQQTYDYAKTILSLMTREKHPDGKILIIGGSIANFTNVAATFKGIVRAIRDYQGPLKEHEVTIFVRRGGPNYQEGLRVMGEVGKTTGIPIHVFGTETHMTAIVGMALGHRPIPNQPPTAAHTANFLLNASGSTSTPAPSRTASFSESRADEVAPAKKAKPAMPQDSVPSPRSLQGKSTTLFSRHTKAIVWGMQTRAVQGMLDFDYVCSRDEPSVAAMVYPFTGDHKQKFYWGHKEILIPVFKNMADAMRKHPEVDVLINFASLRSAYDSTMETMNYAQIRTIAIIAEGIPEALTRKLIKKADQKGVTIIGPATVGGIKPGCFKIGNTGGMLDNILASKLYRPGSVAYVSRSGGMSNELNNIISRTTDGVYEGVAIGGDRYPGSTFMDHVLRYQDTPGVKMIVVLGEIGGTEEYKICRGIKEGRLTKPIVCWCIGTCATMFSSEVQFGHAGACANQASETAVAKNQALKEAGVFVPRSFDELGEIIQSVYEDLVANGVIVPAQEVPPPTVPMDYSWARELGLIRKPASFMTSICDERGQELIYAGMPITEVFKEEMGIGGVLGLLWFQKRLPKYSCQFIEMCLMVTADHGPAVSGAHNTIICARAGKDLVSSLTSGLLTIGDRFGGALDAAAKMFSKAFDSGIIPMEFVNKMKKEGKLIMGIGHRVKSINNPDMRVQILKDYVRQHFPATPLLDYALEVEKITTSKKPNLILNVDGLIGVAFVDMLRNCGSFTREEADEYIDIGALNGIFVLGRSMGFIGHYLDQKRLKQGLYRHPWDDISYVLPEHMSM
Sequence of UniProt Q9BTT0 (Q9BTT0 whole entry, looked up): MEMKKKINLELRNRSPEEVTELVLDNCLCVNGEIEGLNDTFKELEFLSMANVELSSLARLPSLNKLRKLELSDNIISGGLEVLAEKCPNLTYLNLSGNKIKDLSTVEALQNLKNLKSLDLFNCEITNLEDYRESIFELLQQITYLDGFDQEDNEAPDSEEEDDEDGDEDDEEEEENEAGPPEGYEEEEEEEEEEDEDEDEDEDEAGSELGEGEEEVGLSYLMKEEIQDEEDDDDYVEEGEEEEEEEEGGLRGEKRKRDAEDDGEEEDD
Sequence of UniProt Q6P1M9 (Q6P1M9 whole entry, looked up): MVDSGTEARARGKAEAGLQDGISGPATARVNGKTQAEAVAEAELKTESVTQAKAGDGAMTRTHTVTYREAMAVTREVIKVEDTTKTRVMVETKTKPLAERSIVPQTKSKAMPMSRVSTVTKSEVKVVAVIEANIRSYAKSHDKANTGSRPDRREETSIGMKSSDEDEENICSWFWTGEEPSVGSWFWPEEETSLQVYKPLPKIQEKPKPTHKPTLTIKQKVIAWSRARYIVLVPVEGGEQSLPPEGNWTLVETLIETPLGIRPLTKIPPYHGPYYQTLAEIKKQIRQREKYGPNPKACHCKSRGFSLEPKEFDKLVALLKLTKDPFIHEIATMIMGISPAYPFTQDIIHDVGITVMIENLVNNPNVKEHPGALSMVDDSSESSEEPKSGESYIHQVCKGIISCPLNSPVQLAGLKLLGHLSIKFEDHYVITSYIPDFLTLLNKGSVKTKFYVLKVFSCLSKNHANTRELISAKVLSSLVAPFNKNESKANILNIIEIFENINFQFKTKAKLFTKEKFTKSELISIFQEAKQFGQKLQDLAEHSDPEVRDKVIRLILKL
Sequence of UniProt Q7L211 (Q7L211 whole entry, looked up): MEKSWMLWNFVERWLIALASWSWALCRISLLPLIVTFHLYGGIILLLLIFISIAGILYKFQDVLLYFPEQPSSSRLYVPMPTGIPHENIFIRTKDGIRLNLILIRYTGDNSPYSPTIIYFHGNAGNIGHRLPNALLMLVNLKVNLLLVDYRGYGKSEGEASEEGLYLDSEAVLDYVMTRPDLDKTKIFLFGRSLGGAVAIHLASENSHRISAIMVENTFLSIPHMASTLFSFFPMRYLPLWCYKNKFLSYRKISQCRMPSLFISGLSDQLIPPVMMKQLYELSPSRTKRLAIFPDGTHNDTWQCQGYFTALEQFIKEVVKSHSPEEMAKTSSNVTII
Sequence of UniProt Q6NXE6 (Q6NXE6 whole entry, looked up): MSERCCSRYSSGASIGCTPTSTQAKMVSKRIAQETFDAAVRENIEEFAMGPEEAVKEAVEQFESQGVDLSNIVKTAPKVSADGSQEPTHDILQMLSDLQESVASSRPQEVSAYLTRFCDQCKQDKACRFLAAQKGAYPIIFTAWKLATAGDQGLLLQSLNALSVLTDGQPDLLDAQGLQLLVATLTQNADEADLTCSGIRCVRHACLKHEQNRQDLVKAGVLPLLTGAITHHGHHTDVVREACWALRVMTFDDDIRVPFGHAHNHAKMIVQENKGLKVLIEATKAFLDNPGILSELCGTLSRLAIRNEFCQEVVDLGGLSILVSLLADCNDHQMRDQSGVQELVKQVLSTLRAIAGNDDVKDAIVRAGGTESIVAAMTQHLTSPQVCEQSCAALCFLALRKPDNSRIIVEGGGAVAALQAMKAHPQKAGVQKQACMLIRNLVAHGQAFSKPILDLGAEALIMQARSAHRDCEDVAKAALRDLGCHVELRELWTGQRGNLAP
Sequence of UniProt P50995 (P50995 whole entry, looked up): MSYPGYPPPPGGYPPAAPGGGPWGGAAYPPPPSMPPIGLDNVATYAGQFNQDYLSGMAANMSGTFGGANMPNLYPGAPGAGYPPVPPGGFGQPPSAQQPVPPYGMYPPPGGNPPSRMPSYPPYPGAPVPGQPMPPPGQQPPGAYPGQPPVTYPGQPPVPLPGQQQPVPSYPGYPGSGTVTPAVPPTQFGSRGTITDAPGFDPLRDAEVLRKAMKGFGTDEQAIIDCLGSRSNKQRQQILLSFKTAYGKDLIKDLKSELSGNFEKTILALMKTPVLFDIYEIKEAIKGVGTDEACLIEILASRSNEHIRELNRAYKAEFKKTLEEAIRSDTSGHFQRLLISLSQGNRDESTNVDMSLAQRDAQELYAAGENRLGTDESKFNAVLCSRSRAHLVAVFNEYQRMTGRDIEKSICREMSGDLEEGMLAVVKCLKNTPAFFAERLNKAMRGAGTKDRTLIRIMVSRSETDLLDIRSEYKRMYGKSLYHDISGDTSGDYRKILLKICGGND
Sequence of UniProt Q15067 (Q15067 whole entry, looked up): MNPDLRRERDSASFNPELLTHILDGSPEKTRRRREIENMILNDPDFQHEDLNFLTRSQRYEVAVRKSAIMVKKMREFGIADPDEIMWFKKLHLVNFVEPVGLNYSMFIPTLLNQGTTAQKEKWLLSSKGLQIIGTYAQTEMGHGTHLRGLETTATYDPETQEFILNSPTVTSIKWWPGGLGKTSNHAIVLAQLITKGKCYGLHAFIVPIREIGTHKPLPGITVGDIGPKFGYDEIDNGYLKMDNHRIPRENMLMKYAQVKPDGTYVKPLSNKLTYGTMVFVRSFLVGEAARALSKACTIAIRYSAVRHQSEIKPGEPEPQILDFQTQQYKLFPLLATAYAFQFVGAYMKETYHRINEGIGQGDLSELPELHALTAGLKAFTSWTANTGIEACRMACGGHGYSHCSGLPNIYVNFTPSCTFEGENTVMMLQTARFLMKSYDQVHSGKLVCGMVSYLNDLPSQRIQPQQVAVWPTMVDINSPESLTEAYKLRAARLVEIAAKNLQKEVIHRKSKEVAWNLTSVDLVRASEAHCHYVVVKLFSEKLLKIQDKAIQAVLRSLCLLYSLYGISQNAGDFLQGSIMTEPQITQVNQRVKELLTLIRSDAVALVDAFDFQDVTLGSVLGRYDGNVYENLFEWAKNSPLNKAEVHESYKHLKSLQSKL
Sequence of UniProt Q9Y303 (Q9Y303 whole entry, looked up): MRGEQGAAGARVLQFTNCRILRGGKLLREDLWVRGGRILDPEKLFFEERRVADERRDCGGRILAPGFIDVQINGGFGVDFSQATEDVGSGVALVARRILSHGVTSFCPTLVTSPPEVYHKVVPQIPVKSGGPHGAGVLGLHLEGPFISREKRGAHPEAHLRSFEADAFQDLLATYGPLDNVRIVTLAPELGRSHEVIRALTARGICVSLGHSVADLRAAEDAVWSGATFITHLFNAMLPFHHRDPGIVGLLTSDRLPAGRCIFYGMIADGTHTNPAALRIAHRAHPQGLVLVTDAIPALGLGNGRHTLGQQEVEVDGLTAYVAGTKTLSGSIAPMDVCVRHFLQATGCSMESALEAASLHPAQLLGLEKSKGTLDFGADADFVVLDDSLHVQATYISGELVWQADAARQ
Sequence of UniProt P55263 (P55263 whole entry, looked up): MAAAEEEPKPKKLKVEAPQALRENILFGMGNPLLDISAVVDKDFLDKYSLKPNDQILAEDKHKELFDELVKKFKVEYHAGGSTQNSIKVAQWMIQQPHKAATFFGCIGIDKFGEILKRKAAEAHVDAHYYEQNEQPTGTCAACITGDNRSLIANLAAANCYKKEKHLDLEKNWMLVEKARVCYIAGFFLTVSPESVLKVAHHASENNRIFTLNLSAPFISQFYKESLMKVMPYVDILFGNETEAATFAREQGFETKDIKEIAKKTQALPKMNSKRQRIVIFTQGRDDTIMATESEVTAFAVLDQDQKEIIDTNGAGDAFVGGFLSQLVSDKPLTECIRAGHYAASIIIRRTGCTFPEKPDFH
Sequence of UniProt P27144 (P27144 whole entry, looked up): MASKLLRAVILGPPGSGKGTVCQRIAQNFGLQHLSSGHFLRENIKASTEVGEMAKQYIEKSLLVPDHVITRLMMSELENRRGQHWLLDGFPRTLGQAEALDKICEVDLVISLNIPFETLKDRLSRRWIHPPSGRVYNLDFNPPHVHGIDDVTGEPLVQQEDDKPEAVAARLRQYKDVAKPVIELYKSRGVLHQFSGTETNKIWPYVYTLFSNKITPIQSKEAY

Target | log2 fold change
ABHD13 (UniProt Q7L211) | 0.023 (inactive)
ADD1 isoform 4 (UniProt P35611) | 0.037 (inactive)
ANKRD44 isoform 2 (UniProt Q8N8A2) | 0.127 (inactive)
ANP32E isoform 3 (UniProt Q9BTT0) | 0.135 (inactive)
ANXA11 (UniProt P50995) | -0.003 (inactive)
ABCC5 (UniProt O15440) | 0.025 (inactive)
ARMC6 (UniProt Q6NXE6) | -0.011 (inactive)
AMDHD2 (UniProt Q9Y303) | -0.092 (inactive)
ALDH18A1 isoform 2 (UniProt P54886) | 0.097 (inactive)
ANP32E (UniProt Q9BTT0) | 0.021 (inactive)
ACOX1 isoform 2 (UniProt Q15067) | 0.009 (inactive)
ARHGEF2 (UniProt V9GYF0) | 0.157 (inactive)
ADAR isoform 4 (UniProt P55265) | -0.029 (inactive)
ARMCX5 (UniProt Q6P1M9) | -0.233 (inactive)
ADK (UniProt P55263) | -0.049 (inactive)
ALKBH1 (UniProt Q13686) | -0.089 (inactive)
ACLY (UniProt P53396) | -0.008 (inactive)
ACLY isoform 2 (UniProt P53396) | 0.091 (inactive)
AIP (UniProt O00170) | -0.001 (inactive)
AK4 (UniProt P27144) | -0.051 (inactive)
ANKRD30B (UniProt Q9BXX2) | 0.228 (inactive)
ACSL1 (UniProt P33121) | -0.092 (inactive)
